Source: ChEMBL document CHEMBL3988442, “University of Dundee, Small-Polar-MMV Screening Library” (2021)
For some of these results: Results with a measured potency or affinity are listed apart.

Columns and labels:
Parameters in all cases: scale not given: direction of the effect not stated beside the values
[1] = molecular target: Protein translocase subunit SecA (Escherichia coli (strain K12)) (UniProt P10408); experiment: Assay to Identify E. coli SecA ATPase Inhibitors; format: functional; conditions: 30 µM
[2] = molecular target: T1, Ubiquitin-activating enzyme e1, putative (Leishmania donovani (strain BPK282A1)) (UniProt E9BSI1); experiment: Leishmania donovani Ubiquitin Activating Enzyme (LdE1); format: functional; conditions: 30 µM
T1 sequence (whole entry): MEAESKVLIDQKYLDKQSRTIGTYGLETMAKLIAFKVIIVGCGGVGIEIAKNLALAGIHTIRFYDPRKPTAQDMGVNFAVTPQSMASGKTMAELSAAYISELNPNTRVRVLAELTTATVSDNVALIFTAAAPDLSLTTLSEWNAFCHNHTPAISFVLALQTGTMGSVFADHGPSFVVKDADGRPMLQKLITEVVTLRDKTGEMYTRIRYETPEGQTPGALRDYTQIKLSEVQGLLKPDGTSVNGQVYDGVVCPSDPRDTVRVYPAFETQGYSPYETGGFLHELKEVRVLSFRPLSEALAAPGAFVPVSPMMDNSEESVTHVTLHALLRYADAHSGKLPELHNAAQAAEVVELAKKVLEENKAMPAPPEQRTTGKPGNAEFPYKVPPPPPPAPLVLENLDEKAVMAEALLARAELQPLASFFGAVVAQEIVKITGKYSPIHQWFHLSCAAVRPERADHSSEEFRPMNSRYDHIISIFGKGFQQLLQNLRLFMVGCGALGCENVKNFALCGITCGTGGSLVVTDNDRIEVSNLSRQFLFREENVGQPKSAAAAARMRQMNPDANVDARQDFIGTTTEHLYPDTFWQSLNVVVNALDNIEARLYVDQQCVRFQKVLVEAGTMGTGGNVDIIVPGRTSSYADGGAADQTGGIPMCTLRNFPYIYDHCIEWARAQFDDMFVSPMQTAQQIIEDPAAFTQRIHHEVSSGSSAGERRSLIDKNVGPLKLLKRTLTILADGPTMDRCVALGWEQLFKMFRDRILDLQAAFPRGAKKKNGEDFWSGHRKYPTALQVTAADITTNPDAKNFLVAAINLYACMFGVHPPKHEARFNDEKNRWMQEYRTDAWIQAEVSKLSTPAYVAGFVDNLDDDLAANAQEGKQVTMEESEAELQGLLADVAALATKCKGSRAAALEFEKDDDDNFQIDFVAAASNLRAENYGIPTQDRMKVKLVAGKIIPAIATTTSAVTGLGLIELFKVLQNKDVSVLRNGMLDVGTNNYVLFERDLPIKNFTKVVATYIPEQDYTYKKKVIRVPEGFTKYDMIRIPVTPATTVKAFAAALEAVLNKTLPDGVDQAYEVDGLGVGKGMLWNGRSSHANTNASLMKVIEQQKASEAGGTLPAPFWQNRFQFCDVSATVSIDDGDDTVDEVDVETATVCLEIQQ

[3] = molecular target: AMP-activated protein kinase, AMPK (Homo sapiens) (UniProt P54646+O43741+P54619+Q9UGJ0+Q9Y478+Q13131+Q9UGI9); experiment: AMP-dependent Kinase enzyme assay. An in vitro enzyme assay that detects ADP turnover that is directly proportional to AMPK activity. This uses naive AMPK that is activated during the assay with MK-8722; format: functional; conditions: 30 µM
[4] = molecular target: Sialic acid-binding Ig-like lectin 9 (Homo sapiens) (UniProt Q9Y336); experiment: Hs-Siglec9 ALPHAscreen SOP 20170721; conditions: 10 µM
Trypanosoma cruzi = experiment: Trypanosoma cruzi phosphomannomutase and mannose-1-phosphate guanylyltransferase assay; format: functional; conditions: 10 µM
[5] = molecular target: T2, Arginase-2, mitochondrial (Homo sapiens) (UniProt P78540); experiment: in vitro enzyme assay to detect the production of urea directly proportional to the activity of Arginase II; format: functional; conditions: 33.3 µM; note: in the data most compounds retested in dose-response had high values
T2 sequence (whole entry): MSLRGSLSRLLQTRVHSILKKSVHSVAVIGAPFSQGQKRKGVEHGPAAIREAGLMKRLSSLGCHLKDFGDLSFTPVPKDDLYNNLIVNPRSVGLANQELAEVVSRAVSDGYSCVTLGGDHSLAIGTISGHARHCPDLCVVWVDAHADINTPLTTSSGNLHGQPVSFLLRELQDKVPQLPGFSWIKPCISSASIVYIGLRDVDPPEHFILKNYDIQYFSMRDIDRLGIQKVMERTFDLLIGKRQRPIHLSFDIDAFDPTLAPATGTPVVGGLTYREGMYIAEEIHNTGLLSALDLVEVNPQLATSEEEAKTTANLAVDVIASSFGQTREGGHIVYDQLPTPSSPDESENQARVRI

[6] = molecular target: T3, Proteasome subunit beta (Trypanosoma cruzi) (UniProt O96673); experiment: Trypanosoma cruzi proteasome chymotrypsin-like activity (TcProtChymo) assay.; note: in the data most compounds retested in dose-response had high values; format: functional; conditions: 9.37 µM
T3 sequence (whole entry): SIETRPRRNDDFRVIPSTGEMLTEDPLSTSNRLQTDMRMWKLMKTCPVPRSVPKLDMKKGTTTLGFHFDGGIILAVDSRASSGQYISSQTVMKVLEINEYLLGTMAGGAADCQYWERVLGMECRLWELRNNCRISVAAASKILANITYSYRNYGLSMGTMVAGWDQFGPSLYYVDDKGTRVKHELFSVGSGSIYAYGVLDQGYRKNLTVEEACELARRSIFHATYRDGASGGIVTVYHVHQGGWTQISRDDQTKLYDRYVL

Homo sapiens = species: Homo sapiens; experiment: To identify inhibition of the IFN signalling (Jak-Stat) pathway via expression of an eGFP reporter gene under the control of an IFN-stimulated response element (ISRE) containing MxA promoter.; format: functional; conditions: 30 µM
[7] = molecular target: T4, Tyrosyl-tRNA synthetase, putative (Trypanosoma cruzi (strain CL Brener)) (UniProt Q4DSP6); experiment: Trypanosoma cruzi tyrosyl tRNA synthetase (TcYRS) _High Tyrosine SOP; format: functional; conditions: 30 µM; note: in the data most compounds retested in dose-response had high values
T4 sequence (whole entry): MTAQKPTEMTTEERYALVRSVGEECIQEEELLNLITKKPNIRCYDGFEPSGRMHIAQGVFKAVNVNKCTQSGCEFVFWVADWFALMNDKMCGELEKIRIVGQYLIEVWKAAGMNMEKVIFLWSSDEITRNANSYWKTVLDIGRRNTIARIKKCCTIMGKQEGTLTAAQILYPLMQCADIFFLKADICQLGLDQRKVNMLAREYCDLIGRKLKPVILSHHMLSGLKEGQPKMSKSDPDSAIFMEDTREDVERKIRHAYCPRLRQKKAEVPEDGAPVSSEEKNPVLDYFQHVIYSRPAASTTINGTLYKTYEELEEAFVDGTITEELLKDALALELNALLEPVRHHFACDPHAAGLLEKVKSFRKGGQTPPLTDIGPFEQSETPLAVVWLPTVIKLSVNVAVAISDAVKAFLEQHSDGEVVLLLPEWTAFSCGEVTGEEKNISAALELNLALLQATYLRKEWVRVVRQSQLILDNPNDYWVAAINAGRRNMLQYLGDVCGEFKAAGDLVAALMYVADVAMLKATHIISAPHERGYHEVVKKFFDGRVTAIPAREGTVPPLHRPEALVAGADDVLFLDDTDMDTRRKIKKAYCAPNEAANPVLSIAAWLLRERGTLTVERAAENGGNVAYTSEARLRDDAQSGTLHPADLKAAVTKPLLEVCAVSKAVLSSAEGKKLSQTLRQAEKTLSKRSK

[8] = molecular target: T4, Tyrosyl-tRNA synthetase, putative (Trypanosoma cruzi (strain CL Brener)); experiment: Trypanosoma cruzi tyrosyl tRNA synthetase (TcYRS) SOP; format: functional; conditions: 30 µM
[9] = molecular target: Chromo domain-containing protein 1 (Saccharomyces cerevisiae (strain ATCC 204508 / S288c) (Baker's yeast)) (UniProt P32657); experiment: ScCHD-1 Enzyme Inhibition Assay; format: functional; conditions: 30 µM; note: in the data most compounds retested in dose-response had high values
Sequence of Chromo domain-containing protein 1 (Saccharomyces cerevisiae (strain ATCC 204508 / S288c) (Baker's yeast)) (P32657 whole entry, the tested form may be a part): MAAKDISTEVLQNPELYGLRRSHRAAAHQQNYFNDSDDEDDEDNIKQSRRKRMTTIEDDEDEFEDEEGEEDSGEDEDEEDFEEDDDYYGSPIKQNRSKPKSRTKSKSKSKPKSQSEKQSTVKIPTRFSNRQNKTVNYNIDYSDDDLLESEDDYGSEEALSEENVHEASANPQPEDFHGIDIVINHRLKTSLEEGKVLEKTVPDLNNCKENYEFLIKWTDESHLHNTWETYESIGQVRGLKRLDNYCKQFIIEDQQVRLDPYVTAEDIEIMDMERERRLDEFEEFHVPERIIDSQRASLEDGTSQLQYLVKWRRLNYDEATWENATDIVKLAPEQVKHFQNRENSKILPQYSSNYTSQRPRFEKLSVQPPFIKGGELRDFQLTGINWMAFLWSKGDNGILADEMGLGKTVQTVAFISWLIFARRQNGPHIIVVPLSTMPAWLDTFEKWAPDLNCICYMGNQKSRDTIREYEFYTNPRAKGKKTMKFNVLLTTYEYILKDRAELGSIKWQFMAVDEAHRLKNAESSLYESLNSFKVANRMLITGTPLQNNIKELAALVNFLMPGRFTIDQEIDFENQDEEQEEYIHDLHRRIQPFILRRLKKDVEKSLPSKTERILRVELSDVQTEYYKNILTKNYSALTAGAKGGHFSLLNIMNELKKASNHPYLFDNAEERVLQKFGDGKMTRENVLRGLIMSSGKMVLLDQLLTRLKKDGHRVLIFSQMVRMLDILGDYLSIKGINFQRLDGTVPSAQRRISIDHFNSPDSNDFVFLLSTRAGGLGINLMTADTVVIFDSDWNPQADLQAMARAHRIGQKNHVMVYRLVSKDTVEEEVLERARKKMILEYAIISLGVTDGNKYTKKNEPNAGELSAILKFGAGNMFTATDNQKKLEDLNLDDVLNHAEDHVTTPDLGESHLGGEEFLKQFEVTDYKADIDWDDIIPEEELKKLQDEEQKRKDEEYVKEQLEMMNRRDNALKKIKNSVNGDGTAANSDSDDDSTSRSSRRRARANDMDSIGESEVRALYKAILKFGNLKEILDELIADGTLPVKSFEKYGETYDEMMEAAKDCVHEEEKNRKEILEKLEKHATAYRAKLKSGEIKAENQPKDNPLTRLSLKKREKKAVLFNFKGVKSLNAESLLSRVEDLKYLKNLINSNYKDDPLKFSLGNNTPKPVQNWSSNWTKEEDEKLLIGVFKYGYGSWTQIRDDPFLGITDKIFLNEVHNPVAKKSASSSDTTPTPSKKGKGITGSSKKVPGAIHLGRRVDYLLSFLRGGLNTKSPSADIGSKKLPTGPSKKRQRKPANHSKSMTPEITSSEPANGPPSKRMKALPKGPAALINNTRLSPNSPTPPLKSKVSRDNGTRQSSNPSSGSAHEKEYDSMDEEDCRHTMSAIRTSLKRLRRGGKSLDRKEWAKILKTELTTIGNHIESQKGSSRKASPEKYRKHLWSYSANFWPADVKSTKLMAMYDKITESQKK

Sequence of Protein translocase subunit SecA (Escherichia coli (strain K12)) (P10408 whole entry): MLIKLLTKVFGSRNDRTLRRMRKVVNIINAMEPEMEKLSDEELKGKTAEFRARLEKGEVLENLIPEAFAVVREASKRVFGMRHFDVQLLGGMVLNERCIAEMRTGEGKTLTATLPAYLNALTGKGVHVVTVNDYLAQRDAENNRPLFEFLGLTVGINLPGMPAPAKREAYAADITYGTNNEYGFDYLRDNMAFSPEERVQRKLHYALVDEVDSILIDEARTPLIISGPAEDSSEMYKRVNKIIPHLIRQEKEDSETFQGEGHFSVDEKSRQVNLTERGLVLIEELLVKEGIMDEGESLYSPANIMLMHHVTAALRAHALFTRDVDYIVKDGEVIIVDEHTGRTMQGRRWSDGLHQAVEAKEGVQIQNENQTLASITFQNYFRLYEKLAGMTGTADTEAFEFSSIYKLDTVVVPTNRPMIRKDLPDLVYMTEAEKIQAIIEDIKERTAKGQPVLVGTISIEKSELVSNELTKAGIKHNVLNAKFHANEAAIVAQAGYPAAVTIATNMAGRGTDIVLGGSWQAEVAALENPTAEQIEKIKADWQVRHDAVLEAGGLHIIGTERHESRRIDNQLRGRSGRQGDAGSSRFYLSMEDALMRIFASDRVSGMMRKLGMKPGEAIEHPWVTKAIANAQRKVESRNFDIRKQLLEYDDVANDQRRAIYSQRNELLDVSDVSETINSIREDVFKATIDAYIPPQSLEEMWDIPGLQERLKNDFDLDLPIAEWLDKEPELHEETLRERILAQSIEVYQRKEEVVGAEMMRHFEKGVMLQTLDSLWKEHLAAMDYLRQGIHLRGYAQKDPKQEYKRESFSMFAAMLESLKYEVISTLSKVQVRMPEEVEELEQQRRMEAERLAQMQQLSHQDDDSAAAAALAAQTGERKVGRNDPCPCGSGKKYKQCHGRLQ
Sequence of Sialic acid-binding Ig-like lectin 9 (Homo sapiens) (Q9Y336 whole entry): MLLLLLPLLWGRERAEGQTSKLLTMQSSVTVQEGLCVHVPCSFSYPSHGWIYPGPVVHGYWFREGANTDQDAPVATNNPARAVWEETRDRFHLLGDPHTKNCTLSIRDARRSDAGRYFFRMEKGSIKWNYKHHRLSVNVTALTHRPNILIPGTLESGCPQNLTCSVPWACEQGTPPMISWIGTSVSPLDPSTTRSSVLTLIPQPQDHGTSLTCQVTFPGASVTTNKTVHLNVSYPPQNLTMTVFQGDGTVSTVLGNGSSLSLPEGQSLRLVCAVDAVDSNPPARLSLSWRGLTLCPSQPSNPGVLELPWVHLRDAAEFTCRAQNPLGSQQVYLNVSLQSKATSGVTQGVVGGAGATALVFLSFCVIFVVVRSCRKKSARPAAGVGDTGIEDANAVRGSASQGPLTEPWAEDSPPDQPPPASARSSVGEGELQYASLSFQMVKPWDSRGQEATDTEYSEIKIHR

SMILES | Percent Effect [1] [%] | Percent Effect [2] [%] | Percent Effect [3] [%] | Percent Effect [4] [%] | Percent Effect (Trypanosoma cruzi) [%] | Percent Effect [5] [%] | Percent Effect [6] [%] | Percent Effect (Homo sapiens) [%] | Percent Effect [7] [%] | Percent Effect [8] [%] | Percent Effect [9] [%]
CC(C)C(=O)N1CCN(C(=O)c2cc(C(C)C)on2)[C@H]2CS(=O)(=O)C[C@H]21 | -2.71 | 18.1 | -7.12 | 11.2 | 3.4 | 7.06 | 17.5 | 13.2 | 0 | 7.69 | -5.25
O=S(=O)(CCNCc1cccc2c1OCCO2)N1CCOCC1 | 0.589 | 10.8 | -8.76 | 1 | -0.965 | -0.476 | 9.14 | 24.3 | 5.82 | 4.88 | -2.36
Cc1nc(C)n(C2CCCN(C(=O)c3cc4ccccc4n3C)C2)n1 (stereo not given) | -3.87 | 7.79 | -8.41 | 1.64 | 5.78 | 0.632 | 6.71 | 17.1 | 7.62 | 9.41 | -16.3
O=C(c1cnco1)N1C[C@@H]2CC[C@H](Oc3cccc(F)c3)[C@@H]2C1 | -9.68 | 12.2 | 2.91 | 6.76 | 0.988 | -4.41 | 10.9 | 9.56 | 3.23 | 11.7 | -8.63
Cn1cc(N2CCC3(CCN(Cc4nccs4)C3)C2=O)cn1 (stereo not given) | -2.64 | 2.7 | 4.13 | -6.07 | -4.2 | 0.319 | 16.4 | -1.48 | 4.32 | 10.3 | -0.716
O=C(N1CCCC1)N1Cc2nccn2CC(CN2CCCC2)C1 (stereo not given) | 0.719 | 5.41 | 7.93 | -1.18 | -5.77 | -0.955 | 25.8 | -2.41 | -1.08 | 10.3 | -2.63
Cn1cccc1C(=O)N1CCc2ncnc(N3CCCC3)c2CC1 | -4.32 | 5.33 | 8.28 | 2.39 | 4.13 | -4.43 | -0.264 | 8.45 | 5.32 | 11.5 | -2.07
Cc1nocc1C(=O)N1CCc2c(CN(C)C(C)C)n[nH]c2C1 | 1.54 | 11 | -4.98 | 8.21 | 3.77 | -0.798 | 20.3 | 21 | 5.21 | 13.6 | -3.84
O=C1CCC2(CCN(Cc3cc(F)ccc3Cl)CC2)CN1C1CCCC1 | 0.0694 | 13.3 | -4.38 | 3.44 | 3.99 | 0 | 18.1 | 18.2 | 7.1 | 13.6 | -2.27
c1ccc(CN2CCCC2Cn2cncn2)nc1 (stereo not given) | -2.52 | -2.53 | 3.76 | 6.27 | 3.87 | -0.76 | 5.32 | -14.3 | 9.36 | 3.8 | -4.39
O=C(CCc1cscn1)NS(=O)(=O)c1ccc2ccccc2c1 | -4.59 | 1.39 | -10.1 | 23.9 | 3.4 | 4.42 | 0.877 | 0.282 | 8.42 | 5.13 | -4.15
CN(CCc1ccccn1)S(=O)(=O)N1CCCC1c1ccco1 (stereo not given) | 0.19 | 16.2 | 2.74 | -10.8 | -9.94 | 4.25 | 13.1 | 17.6 | 6.93 | 11 | -5.75
CCNC(=O)c1nnc2ccc(N3CCOCC3)cc2n1 | -7.02 | -1.33 | 58.5 | 3.63 | -6.09 | -3.7 | 7.95 | 19.8 | 7.41 | 7.69 | -13.2
Cc1ncc(-c2nc3cc(S(=O)(=O)N4CCCC4)ccc3n2C)cn1 | -5.62 | 5.48 | 12.1 | -7.83 | 0 | 6.36 | 2.13 | 14.1 | 6.45 | 15 | -1.23
CC(C)C(=O)NCC(=O)N(C)C1CCCN(C2Cc3ccccc3C2)C1 (stereo not given) | 0.272 | 8.11 | -4.7 | 3.43 | -3.48 | 0.476 | 14.3 | 11.7 | -1.59 | -26.8 | -2.54
Cc1scc(C(=O)N2CCC3(CC(=O)NC3=O)C2)c1-c1ccccc1 (stereo not given) | -2.27 | 5.41 | 3.06 | 1.45 | 1.35 | 2.86 | 12.2 | 0.902 | 8.99 | 9.76 | -5.21
Cn1c(Cn2ccnc2)nnc1C1CCN(C(=O)C2(C)CC2)CC1 | -1.61 | 11 | -0.77 | 4.51 | -2.98 | -4.39 | 21 | 17 | 5.21 | 18.5 | -5.12
Cc1nc2n(n1)CC(Nc1cc(C(F)(F)F)nc3ncnn13)CC2 (stereo not given) | -4.34 | 5.48 | 10.2 | -0.512 | 5.49 | -0.909 | 11.4 | -14.4 | 2.15 | 17.5 | -3.28
O=C(NCCN1CCOCC1)c1n[nH]c(=O)c2ccccc12 | -3.44 | 28.6 | -3.48 | 5.43 | 6.37 | -3.56 | 14.2 | 12.3 | 4.85 | 21.9 | -9.16
CCS(=O)(=O)NC[C@]12COC[C@H]1CN(Cc1cccc(OC)c1)C2 | -2.67 | -2.7 | 2.37 | 5.65 | 6.16 | -4.14 | 7.93 | 11.7 | 0 | 5.13 | 14.6
